Laboratory results: PubChem BioAssay AID485290 (National Center for Advancing Translational Sciences (NCATS), 2010)
The whole screen tested about 350,000 compounds, of which about 990 (0.28%) were called active. Where a call stands in place of a potency, no number is given. Not shown: some 2% with an inconclusive outcome. Calls follow the shape of the dose curve; as a rule, active = well fitted inhibition curve with a large enough effect; inconclusive = small, poorly fitted or top-dose-only effect; inactive = no such curve, though single readings can be large or run the other way. The sample as a whole holds a higher share of actives than the screen did.

biological target: Tyrosyl-DNA phosphodiesterase 1 (Homo sapiens) (UniProt Q9NUW8); assay: qHTS Assay for Inhibitors of Tyrosyl-DNA Phosphodiesterase (TDP1); conditions: recombinant TDP1, AlphaScreen DNA substrate cleavage; series mostly up to 130 µM; also: nearly all actives have a fitted effect of over 40% in size
Sequence (Q9NUW8 whole entry, looked up): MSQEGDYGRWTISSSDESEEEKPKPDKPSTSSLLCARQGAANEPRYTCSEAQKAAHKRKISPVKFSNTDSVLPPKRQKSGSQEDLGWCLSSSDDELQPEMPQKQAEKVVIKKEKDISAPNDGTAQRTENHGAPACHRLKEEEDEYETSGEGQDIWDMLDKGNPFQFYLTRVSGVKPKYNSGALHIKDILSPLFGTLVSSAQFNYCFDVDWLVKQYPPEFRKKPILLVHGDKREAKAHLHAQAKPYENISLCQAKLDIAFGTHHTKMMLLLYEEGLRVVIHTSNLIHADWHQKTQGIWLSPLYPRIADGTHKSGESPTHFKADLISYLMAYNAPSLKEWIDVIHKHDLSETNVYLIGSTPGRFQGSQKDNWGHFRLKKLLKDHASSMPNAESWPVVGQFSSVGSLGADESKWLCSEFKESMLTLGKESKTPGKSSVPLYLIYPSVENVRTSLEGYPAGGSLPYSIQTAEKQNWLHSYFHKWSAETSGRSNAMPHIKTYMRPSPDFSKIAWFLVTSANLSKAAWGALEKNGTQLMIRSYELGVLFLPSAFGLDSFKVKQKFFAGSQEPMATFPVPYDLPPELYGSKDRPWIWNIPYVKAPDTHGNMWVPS
Procedure, shortened: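 E. coli-derived human Tdp1, 1 nM final. Cpd preinc 15 min RT; substrate 15 nM final, 5 min RT; AS bead mix 10 ug/ml final, 10 min RT. Signal loss = tyrosine-FITC cleavage. No-enzyme wells = max signal.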
Potency is read from the fitted curve at half-maximal effect.

SMILES | Potency
COc1ccc(Nc2cc(C(=O)NCCCN(C)c3ccccc3)c3ccccc3n2)c(OC)c1 | inactive
COc1ccc(Cc2nc3ccc(C(=O)NCc4ccccc4Cl)cc3o2)cc1 | inactive
O=C(NCc1nnc(C(=O)Nc2ccc(C(F)(F)F)cc2Cl)o1)c1ccccc1 | inactive
CC(=O)NC(c1cccs1)c1cc(Cl)c2cccnc2c1O (stereo not drawn) | inactive
CCOC(=O)C1=NOC(Cn2cc(C(C)=O)c(=O)[nH]c2=O)C1 (stereo not drawn) | inactive
O=C(O)c1ccc2c(c1)N(Cc1ccc(F)cc1)C(=O)c1ccccc1S2=O (stereo not drawn) | inactive
O=C1CCCC2=C1[C@@]1(CCC(c3ccccc3)C1)N=C(Nc1nc3ccccc3o1)N2 (stereo partly drawn) | inactive
O=C1c2ccccc2C(=O)N1c1ccc(S(=O)(=O)N2CCOCC2)c2ccccc12 | inactive
COc1ccc(NC(=O)c2sc3nc[nH]c(=O)c3c2C)cc1 | inactive
COc1ccccc1NC(=O)C(=O)c1cc(C)n(-c2ccccc2F)c1C | inactive
CCOC(=O)N1CCc2c(sc(NCc3cccc(F)c3)c2C(=O)Nc2ccccc2OCC)C1 | inactive
CCC1(C)CC(=O)c2c(ccc3oc(C(=O)Nc4ccc(C(C)=O)cc4)c(C)c23)O1 (stereo not drawn) | inactive
CC(C)COC(=O)c1ccc(NC(=O)C2C3C=CC(C3)C2C(=O)O)cc1 (stereo not drawn) | inactive
O=C(O)CSc1ccc(S(=O)(=O)N2CCCC2)cn1 | inactive
O=C(CNC(=O)c1ccc(Cl)c(C(F)(F)F)c1)OC(C(=O)Nc1cc(C(F)(F)F)ccc1Cl)c1ccccc1 (stereo not drawn) | inactive
CCCS(=O)(=O)Nc1cccc(-c2cn3ccsc3n2)c1 | inactive
CCOc1cccc(C(=O)Nc2nnc(S(=O)(=O)N(C)c3ccc(C)cc3)s2)c1 | inactive
O=C(NCc1ccc2c(c1)CCN2C(=O)c1ccccc1)Nc1cc(F)ccc1F | inactive
O=C(COC(=O)C12CC3CC(CC(C3)C1)C2)NCc1ccco1 | inactive
COC(=O)c1cc(NC(=O)C2C3C=CC(C3)C2C(=O)O)cc(C(=O)OC)c1 (stereo not drawn) | inactive
CCOC(=O)C1=NO[C@@]2(C=C(Br)C(=O)[C@H]3O[C@H]32)C1 | 8.91 µM (active)
Cc1ccc(S(=O)(=O)NC(N)=NCCC[C@@H](NC(=O)CNC(=O)c2ccccc2)C(=O)Nc2cc(C(F)(F)F)ccc2Cl)cc1 | inactive

SMILES | Potency
O=C(NCCCO)C(=O)Nc1c2c(nn1-c1ccccc1)CSC2 | inactive
COc1ccc(C(=O)N(Cc2ccccc2)Cc2ccc(OC)c(COc3ccc(NC(C)=O)cc3)c2)c(O)c1 | inactive
CN(C)c1ccc(C(=O)NCC(=O)OC(C(=O)Nc2cc(C(F)(F)F)ccc2Cl)c2ccccc2)cc1 (stereo not drawn) | inactive
O=C(CCC1CCCN(C(=O)Cc2ccc(F)cc2)C1)N1CCN(c2ccccn2)CC1 (stereo not drawn) | inactive
N#Cc1c(N2CCCCC2)nc(N)c2c(N)nc(SCC(=O)O)cc12 | 50.1 µM (active)
Cc1ccc2nc(-c3ccncc3)cc(C(=O)Nc3ccc(OC(F)F)cc3)c2c1 | 50.1 µM (active)
COC(=O)c1ccc(NC(=O)CCc2c(C)nn(-c3ccc(N4CCCC4)nn3)c2C)cc1 | inactive
CC(=O)Nc1cccc(NC(=O)CSc2nccn2Cc2ccc3c(c2)OCO3)c1 | inactive
O=C(Nc1cccc2cccnc12)C(F)(F)F | inactive
NC(=O)CSc1nnc(NC(=O)c2ccc(Br)o2)s1 | 56.2 µM (active)
CCCOc1ccc(NC(=O)CC2C(=O)N(c3ccccc3)C(=O)N2Cc2ccco2)cc1 (stereo not drawn) | inactive
CC(Nc1ncnc2ccc(-c3ccc4c(c3)OCO4)cc12)c1ccco1 (stereo not drawn) | inactive
Cc1cc(C)c(C#N)c(N2CCC(C(N)=O)CC2)n1 | inactive
Cc1cccc(N2CCN(c3ccc(C(=O)O)cc3NC(=O)c3ccccc3F)CC2C)c1 (stereo not drawn) | inactive
Cc1cc(=O)oc2cc(NC(=O)C(C)Oc3ccccc3)ccc12 (stereo not drawn) | 56.2 µM (active)
CCOC(=O)C1=C(C)N=C2c3ccccc3C(=O)C2C1c1ccc(Br)cc1 (stereo not drawn) | inactive
COc1ccc(S(=O)(=O)Nc2cccc3cccnc23)c(N)c1 | inactive
O=C(CCC1CCCN(C(=O)c2ccc(F)c(F)c2)C1)N1CCN(c2ccccn2)CC1 (stereo not drawn) | inactive
CCCCCCC1(C)NC(c2ccc3c(c2)OCO3)=CC(c2ccccc2O)N1 (stereo not drawn) | inactive
Cc1cccc(N2CCN(S(=O)(=O)c3ccc4[nH]c(=O)c(=O)[nH]c4c3)CC2C)c1 (stereo not drawn) | 35.5 µM (active)
Cc1ccc(NC(=O)CCCn2c(=O)c3cccn3c3ccccc32)cc1Cl | inactive
